From PubChem BioAssay (NCATS)
Inconclusive results are not listed. A call without a number means that no potency is given here. Active and inactive are the calls of the source. Unless noted, calls follow the shape of the dose curve; as a rule, active = well fitted curve in the direction sought with a large enough effect; inconclusive = small, poorly fitted or top-dose-only effect, or another doubt; inactive = no such curve, though single readings can be large; an effect the other way counts as inactive or inconclusive.

Tests used:
[1] = Primary qHTS for inhibitors of nuclear receptor binding SET domain protein 2 (NSD2) in an isogenic RCH-ACV NSD2 p.E1099K mutant (9B) (AID 1645876); also: potency is read from the fitted curve at half-maximal effect; nearly all actives have a fitted effect of over 70% in size
[2] = Primary qHTS for inhibitors of nuclear receptor binding SET domain protein 2 (NSD2) in an RCH-ACV wild type WT cells (2C) (AID 1645877); also: potency is read from the fitted curve at half-maximal effect; nearly all actives have a fitted effect of over 70% in size
[3] = molecular target: Glutathione peroxidase 1 (Homo sapiens) (UniProt P07203); assay: Primary qHTS Assay for Inhibitors of Recombinant Selenoprotein Glutathione Peroxidase 1 (GPX1) (AID 1845191); also: nearly all actives have a fitted effect of over 65% in size
Chain of Glutathione peroxidase 1 (Homo sapiens) (P07203 whole entry, looked up): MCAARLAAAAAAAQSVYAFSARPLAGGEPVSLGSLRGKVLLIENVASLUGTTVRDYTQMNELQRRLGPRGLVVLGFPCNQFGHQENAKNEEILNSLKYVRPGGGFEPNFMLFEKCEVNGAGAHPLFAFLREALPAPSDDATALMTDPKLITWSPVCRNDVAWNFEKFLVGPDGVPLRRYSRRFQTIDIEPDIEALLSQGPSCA
Outline: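 GR-coupled assay: compounds preincubated 30 min at room temperature with GPX1, then reaction started with CHP; final 10 nM GPX1, 1 mM GSH, 0.5 mM CHP, 0.5 mM NADPH, 100 nM GR, 0.01% BSA, pH 7.5 Tris buffer. NADPH fluorescence (340/450 nm) read at 0 and 15 min.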

[4] = molecular target: Phospholipid hydroperoxide glutathione peroxidase GPX4 (Homo sapiens) (UniProt P36969); assay: Primary qHTS Assay for Inhibitors of Recombinant Selenoprotein Glutathione Peroxidase 4 (GPX4) (AID 1845192); details: outcome: dose series up to 50 µM unless noted; also: nearly all actives have a fitted effect of over 65% in size
Chain of Phospholipid hydroperoxide glutathione peroxidase GPX4 (Homo sapiens) (P36969 whole entry, looked up): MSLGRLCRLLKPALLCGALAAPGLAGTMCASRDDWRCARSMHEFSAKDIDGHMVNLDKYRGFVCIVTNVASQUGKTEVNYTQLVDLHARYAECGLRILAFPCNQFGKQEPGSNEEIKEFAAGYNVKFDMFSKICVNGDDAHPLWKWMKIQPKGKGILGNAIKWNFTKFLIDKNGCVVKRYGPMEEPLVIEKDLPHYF
Outline: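 GR-coupled assay: recombinant GPX4 preincubated 30 min with compound at room temperature; final 200 nM GPX4, 1 mM GSH, 0.5 mM cumene hydroperoxide, 0.5 mM NADPH, 100 nM GR, 0.01% BSA, pH 7.5 Tris. NADPH fluorescence (340/450 nm) read at 0 and 15 min.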

[5] = qHTS drug screen for cell cycle checkpoint inhibitors in PARPi-resistant BRCA-mutant ovarian cancer cell lines. (AID 1963452; calls by dose curve); details: PEO1/OlaR viability, CellTiter-Glo luminescence, 96 h, stronger effect = lower value
Outline: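 PEO1, PEO4 and PEO1/OlaR ovarian cancer cells, 600 per well, exposed 96 h at 37C to a dilution series. Viability read by CellTiter-Glo luminescence, normalized to DMSO and empty wells; activity summarized as Z-AUC.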

[6] = qHTS assay to identify inhibitors of the type 1 interferon - major histocompatibility complex class I in skeletal muscle: Counter screen cell viability and HiBit confirmation (AID 1347412); details: iHSKM muscle cells + IFN-b, HiBiT or CellTiter-Glo, 24 h; Viability; at 45.9 µM (top of the series); also: nearly all actives have a fitted effect of over 60% in size
Outline: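 After 24 h with human IFN-beta (4 ng/ml) and compound titrations (top 46 uM final, 1:3, 12 points), HLA-B HiBit myoblasts were lysed for either Nano-Glo HiBiT luminescence or CellTiter Glo viability on paired plates.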

[7] = Validation of Assay for Modulators of Lamin A Splicing (AID 1459; active = well fitted curve in the direction sought with a large enough effect in the signal ratio; the % refers to the signal ratio;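 also: cells exposed to compound for two days before reading; ratio rise marks activators and ratio drop marks inhibitors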)
Outline: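 Splicing correction read as GFP (500-530 nm) over DsRed2 (575-640 nm) object intensity after 48 h compound exposure of reporter HeLa S3 clones (600 cells/well, 2% FBS medium); ancitabine and cycloheximide titrations, 0.5% DMSO as vehicle.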

[8] = qHTS Assay for Lipid Storage Modulators (AID 1519; calls by dose curve); details: Drosophila S3 cells, BODIPY lipid droplet/cell ratio, laser cytometry, cells loaded with oleic acid; for activity change, negative = inhibition: at 57.5 µM (top of the series)
Outline: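 Cells seeded at 5,000 per well were treated with compounds over a concentration series and loaded with oleic acid (400 uM, as added). Lipid droplet fluorescence (488 nm excitation, 500-530 nm channel) was read by laser-scanning cytometry and normalized to 20 uM Triacsin C.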

[9] = molecular target: DNA repair nuclease/redox regulator APEX1 (Homo sapiens) (UniProt P27695); assay: qHTS Validation Assay for Inhibitors of the Human Apurinic/apyrimidinic Endonuclease 1 (APE1) (AID 1705;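 also: TAMRA fluorescence gain over two minutes as APE1 cuts a quenched THF abasic duplex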)
Chain of DNA repair nuclease/redox regulator APEX1 (Homo sapiens) (P27695 whole entry, looked up): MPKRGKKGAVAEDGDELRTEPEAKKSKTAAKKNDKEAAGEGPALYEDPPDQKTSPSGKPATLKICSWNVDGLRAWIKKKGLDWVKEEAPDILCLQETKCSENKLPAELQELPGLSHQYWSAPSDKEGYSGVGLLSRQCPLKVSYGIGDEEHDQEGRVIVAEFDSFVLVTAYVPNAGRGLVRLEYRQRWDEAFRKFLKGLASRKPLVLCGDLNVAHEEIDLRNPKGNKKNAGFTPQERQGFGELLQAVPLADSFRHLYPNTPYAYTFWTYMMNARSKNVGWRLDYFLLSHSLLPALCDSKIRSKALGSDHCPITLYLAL
Outline: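 Activity read as rising fluorescence (598 nm emission, 525 nm excitation) from incision of a TAMRA/BHQ-2 duplex carrying a THF abasic site (50 nM). Compound and enzyme sat 15 min at RT before substrate start; signal change between first and third 60-s reads.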

[10] = Counterscreen for APE1 Inhibitors: Fluorescent Dye Displacement Validation Assay (AID 1707)
Outline: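 Assay buffer: Tris-HCl pH7.5 with 50mM NaCl, 2 mM MgCl2, 0.01% Tween-20. Dye 250 nM, duplex 50 nM final. Readout: decrease in ThO endpoint fluorescence, 480 nm excitation, 540 nm emission.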

[11] = molecular target: Endonuclease 4 (Escherichia coli (strain K12)) (UniProt P0A6C1); assay: Counterscreen for APE1 Inhibitors: qHTS Validation Assay for Inhibitors of Endonuclease IV (AID 1708)
Outline: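 E. coli EndoIV at 2 nM final, preincubated 15 min at room temperature with compound, then 50 nM TAMRA/BHQ-2 THF abasic-site duplex added. Buffer: 50 mM Tris-HCl pH 7.5, 50 mM NaCl, 2 mM MgCl2, 1 mM DTT, 0.01% Tween-20. Kinetic fluorescence increase, third minus first read.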

[12] = molecular target: ATP-dependent DNA helicase Q1 (Homo sapiens) (UniProt P46063); assay: qHTS Validation Assay for Inhibitors of RecQ-Like Dna Helicase 1 (RECQ1) (AID 2353)
Chain of ATP-dependent DNA helicase Q1 (Homo sapiens) (P46063 whole entry, looked up): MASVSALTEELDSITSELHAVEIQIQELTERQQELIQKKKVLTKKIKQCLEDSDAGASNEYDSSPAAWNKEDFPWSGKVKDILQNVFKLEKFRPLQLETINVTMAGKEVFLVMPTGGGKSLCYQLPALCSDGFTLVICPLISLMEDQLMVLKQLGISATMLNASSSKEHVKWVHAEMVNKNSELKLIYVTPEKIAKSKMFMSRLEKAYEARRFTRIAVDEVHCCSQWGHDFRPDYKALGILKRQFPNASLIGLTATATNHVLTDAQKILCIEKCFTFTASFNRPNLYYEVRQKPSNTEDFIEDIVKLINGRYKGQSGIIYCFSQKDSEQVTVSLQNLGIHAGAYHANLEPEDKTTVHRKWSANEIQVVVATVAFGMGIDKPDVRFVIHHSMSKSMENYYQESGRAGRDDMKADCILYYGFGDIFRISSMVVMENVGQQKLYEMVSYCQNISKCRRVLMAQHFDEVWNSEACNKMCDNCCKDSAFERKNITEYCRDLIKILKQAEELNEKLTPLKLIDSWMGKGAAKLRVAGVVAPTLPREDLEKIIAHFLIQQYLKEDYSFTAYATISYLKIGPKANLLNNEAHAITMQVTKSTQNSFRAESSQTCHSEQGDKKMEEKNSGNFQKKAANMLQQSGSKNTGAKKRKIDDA
Outline: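 50 nM RECQ1T1 preincubated 15 min with compound in Tris pH 8.0 buffer with MgCl2, DTT, Tween-20 and 2.5 ug/ml poly(dI-dC); started with 200 nM TAMRA/BHQ-2 forked duplex and 2 mM ATP. Unwinding read as fluorescence (525/598 nm), two reads 2 h apart.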

[13] = Validation screen for small molecules that induce DNA re-replication in MCF 10A normal breast cells (AID 463097); also: nearly all actives have a fitted effect of over 60% in size
Outline: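 Read-out is Hoechst total nuclear intensity by fluorescence scanning imager, flagging increased high-DNA-content nuclei. Compounds were incubated with MCF 10A cells for 48 hr (37 C, 5% CO2) before 40 min staining.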

[14] = Quantitative high throughput screen for delayed death inhibitors of the malarial parasite plastid, 96 hour incubation (AID 488745); also: nearly all actives have a fitted effect of over 70% in size
Outline: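 Luciferase-expressing P. falciparum in erythrocytes (2% hematocrit, 0.1% parasitemia) incubated with compound for 96 h at 37 C, 5% CO2, in RPMI 1640 with 0.5% Albumax. Growth inhibition read as decreased luminescence.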

[15] = Quantitative high throughput screen for delayed death inhibitors of the malarial parasite plastid, 48 hour incubation (AID 488752); also: nearly all actives have a fitted effect of over 65% in size
Outline: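 Erythrocytes infected with firefly luciferase-expressing P. falciparum (2% hematocrit, 0.1% parasitemia) cultured with compound for 48 h at 37 C, 5% CO2, in RPMI 1640/0.5% Albumax. Growth inhibition read as loss of luminescence.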

[16] = molecular target: Transient receptor potential cation channel subfamily V member 1 (Homo sapiens) (UniProt Q8NER1); assay: HTS Assay for Compounds that Act as Enhancers of the Vanilloid Receptor 1 (AID 488979)
Chain of Transient receptor potential cation channel subfamily V member 1 (Homo sapiens) (Q8NER1 whole entry, looked up): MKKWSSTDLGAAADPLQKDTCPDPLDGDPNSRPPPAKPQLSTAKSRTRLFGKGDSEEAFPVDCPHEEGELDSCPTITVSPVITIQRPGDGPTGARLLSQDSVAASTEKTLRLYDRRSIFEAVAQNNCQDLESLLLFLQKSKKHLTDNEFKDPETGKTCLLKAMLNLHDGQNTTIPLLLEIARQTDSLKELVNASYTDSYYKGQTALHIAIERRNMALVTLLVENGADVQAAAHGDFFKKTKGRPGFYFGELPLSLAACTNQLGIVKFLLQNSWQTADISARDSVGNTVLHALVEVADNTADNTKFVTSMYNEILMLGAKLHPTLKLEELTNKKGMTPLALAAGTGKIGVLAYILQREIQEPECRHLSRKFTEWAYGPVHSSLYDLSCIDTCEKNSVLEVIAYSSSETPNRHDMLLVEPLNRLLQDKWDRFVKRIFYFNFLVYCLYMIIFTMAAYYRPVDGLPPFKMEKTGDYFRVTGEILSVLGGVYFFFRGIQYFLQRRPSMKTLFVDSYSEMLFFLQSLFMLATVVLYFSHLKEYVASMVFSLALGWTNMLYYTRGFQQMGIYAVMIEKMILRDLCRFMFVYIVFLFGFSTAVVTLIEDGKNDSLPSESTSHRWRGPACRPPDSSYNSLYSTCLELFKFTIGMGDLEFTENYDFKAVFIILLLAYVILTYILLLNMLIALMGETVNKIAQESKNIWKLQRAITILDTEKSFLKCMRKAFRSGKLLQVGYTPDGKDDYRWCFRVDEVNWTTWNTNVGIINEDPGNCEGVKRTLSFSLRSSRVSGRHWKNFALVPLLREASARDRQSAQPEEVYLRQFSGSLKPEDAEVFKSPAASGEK
Outline: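 TRPV1 cells loaded with Fluo-8 calcium dye; compound added and Ca2+ signal (ex 480/em 520 nm) followed 3 min, then capsaicin at EC20 added and read 2 more min to detect enhancement.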

[17] = molecular target: Thyrotropin receptor (Homo sapiens) (UniProt P16473); assay: qHTS Assay for Antagonists of the Thyroid Stimulating Hormone Receptor (AID 488980)
Chain of Thyrotropin receptor (Homo sapiens) (P16473 whole entry, looked up): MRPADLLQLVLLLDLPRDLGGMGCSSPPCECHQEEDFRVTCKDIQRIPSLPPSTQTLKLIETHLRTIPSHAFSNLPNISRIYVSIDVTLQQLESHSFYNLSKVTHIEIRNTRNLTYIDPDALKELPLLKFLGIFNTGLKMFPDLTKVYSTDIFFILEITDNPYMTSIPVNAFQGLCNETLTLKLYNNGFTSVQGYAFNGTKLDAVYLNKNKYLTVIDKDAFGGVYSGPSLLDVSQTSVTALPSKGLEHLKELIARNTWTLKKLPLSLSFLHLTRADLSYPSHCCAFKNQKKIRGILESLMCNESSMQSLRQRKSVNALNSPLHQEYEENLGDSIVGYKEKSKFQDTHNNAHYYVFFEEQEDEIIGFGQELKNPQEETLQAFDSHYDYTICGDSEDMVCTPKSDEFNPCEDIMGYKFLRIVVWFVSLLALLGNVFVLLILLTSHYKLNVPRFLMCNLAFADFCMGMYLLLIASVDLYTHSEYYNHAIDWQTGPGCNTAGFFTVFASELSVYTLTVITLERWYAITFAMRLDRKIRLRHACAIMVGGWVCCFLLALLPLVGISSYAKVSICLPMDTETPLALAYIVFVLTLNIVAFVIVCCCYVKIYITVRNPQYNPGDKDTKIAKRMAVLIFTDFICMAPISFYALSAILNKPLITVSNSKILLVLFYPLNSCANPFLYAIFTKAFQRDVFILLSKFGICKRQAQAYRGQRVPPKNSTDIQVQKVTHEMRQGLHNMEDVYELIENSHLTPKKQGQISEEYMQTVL
Outline: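 Inhibition of cAMP raised by EC80 TSH (4 nM final) was read by HTRF, with lysate cAMP competing against cAMP-d2 for cryptate antibody after 30 min at room temperature. The cells were transfected HEK293 held in phosphodiesterase inhibitor RO 20-1724 at 70 uM.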

[18] = molecular target: Galactokinase (Homo sapiens) (UniProt P51570); assay: qHTS Validation Assay for Inhibitors of Human Galactokinase (GALK) (AID 493189)
Chain of Galactokinase (Homo sapiens) (P51570 whole entry, looked up): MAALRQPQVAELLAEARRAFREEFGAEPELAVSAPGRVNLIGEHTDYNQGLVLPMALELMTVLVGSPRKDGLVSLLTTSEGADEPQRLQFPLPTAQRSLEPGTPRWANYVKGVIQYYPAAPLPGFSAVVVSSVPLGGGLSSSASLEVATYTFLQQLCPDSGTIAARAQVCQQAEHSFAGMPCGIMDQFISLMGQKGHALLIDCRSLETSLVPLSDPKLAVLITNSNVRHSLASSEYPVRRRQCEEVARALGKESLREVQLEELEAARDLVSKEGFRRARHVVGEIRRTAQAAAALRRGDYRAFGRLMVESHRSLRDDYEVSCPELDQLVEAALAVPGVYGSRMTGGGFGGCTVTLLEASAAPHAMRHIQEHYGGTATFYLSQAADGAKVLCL
Outline: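 Inhibition was measured as remaining ATP, detected by luciferase luminescence after a 1 h room-temperature reaction. Final conditions: 5 nM GALK, 100 uM galactose, 35 uM ATP, pH 8.0 HEPES buffer.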

[19] = Validation screen for small molecules that induce DNA re-replication in SW480 colon adenocarcinoma cells (AID 504364)
Outline: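 SW480 cells (250/well) exposed 48 h at 37 C, 5% CO2, then Hoechst-stained 40 min. Nuclear DNA content imaged by fluorescence scanning (405 nm excitation, 500-530 nm emission); re-replication scored as increased nuclei with elevated intensity.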

[20] = measured here: PEO1 parental Z-AUC
[21] = measured here: cell count channel max response
[22] = measured here: lipid channel max response

COC1CC(C(=O)c2ccc3c(N)ncc(-c4ccc(-c5cnn(C)c5)cc4)c3n2)C1 (stereo not drawn)
Potency [1]: 1480 nM (active) | Potency [2]: 41.7 nM (active) | Potency [3]: inactive | Potency [4]: inactive | Z-AUC [5]: -1.33 (inactive) | Z-AUC [5, 20]: -1.16 | Z-AUC ([5]; measured here: PEO4 Z-AUC): -1.1 | activity change, negative = inhibition [6]: 4.77% (inactive)

Nc1nc(SCc2ccc([N+](=O)[O-])cc2)c2ncn([C@@H]3O[C@H](CO)[C@H](O)[C@H]3O)c2n1
outcome [7]: inactive | activity change, negative = inhibition [8]: -2% (inactive) | max response [8, 21]: -35.2% | max response [8, 22]: -38% | Potency [9]: inactive | Potency [10]: inactive | outcome [11]: inactive | Potency [12]: inactive | outcome [13]: inactive | Potency [14]: inactive | Potency [15]: inactive | outcome [16]: inactive | outcome [17]: inactive | outcome [18]: inactive | outcome [19]: inactive

O=C(Cc1ccc(Cl)c(Cl)c1)OCCN1CCCC1
outcome [7]: inactive | activity change, negative = inhibition [8]: 1.23% (inactive) | max response [8, 21]: -1.75% | max response [8, 22]: -0.355% | Potency [9]: inactive | Potency [10]: inactive | outcome [11]: inactive | Potency [12]: inactive | outcome [13]: inactive | Potency [14]: inactive | Potency [15]: inactive | outcome [16]: inactive | outcome [17]: inactive | outcome [18]: inactive | outcome [19]: inactive

CN=C(N)NCCCC(N)C(=O)O (stereo not drawn)
outcome [7]: inactive | activity change, negative = inhibition [8]: 0.52% (inactive) | max response [8, 21]: -20% | max response [8, 22]: -19.4% | Potency [9]: inactive | Potency [10]: inactive | outcome [11]: inactive | Potency [12]: inactive | outcome [13]: inactive | Potency [14]: inactive | Potency [15]: inactive | outcome [16]: inactive | outcome [17]: inactive | outcome [18]: inactive | outcome [19]: inactive

CN1C(=O)CCC1c1cccnc1 (stereo not drawn)
outcome [7]: inactive | activity change, negative = inhibition [8]: 10.8% (inactive) | max response [8, 21]: -1.85% | max response [8, 22]: 10.6% | Potency [9]: inactive | Potency [10]: inactive | outcome [11]: inactive | Potency [12]: inactive | outcome [13]: inactive | Potency [15]: inactive | outcome [16]: inactive | outcome [17]: inactive | outcome [18]: inactive | outcome [19]: inactive

CC(=O)O[C@H]1C[C@@H]2CCC3C(CC[C@@]4(C)[C@H]3C[C@H]([N+]3(C)CCCCC3)[C@@H]4OC(C)=O)[C@@]2(C)C[C@@H]1[N+]1(C)CCCCC1 (stereo partly drawn)
outcome [7]: inactive | activity change, negative = inhibition [8]: 0.655% (inactive) | max response [8, 21]: -31.8% | max response [8, 22]: -31.3% | Potency [9]: inactive | Potency [10]: inactive | outcome [11]: inactive | Potency [12]: inactive | outcome [13]: inactive | Potency [15]: inactive | outcome [16]: inactive | outcome [17]: inactive | outcome [18]: inactive | outcome [19]: inactive

COc1cc(C(N)=O)ccc1NC(=O)[C@@H]1N[C@@H](CC(C)(C)C)[C@@]2(C(=O)Nc3cc(Cl)ccc32)[C@H]1c1cccc(Cl)c1F
Potency [1]: 235 nM (active) | Potency [2]: 93.4 nM (active) | Potency [3]: inactive | Z-AUC [5]: -0.18 (inactive) | Z-AUC [5, 20]: -0.499 | Z-AUC ([5]; measured here: PEO4 Z-AUC): -0.498 | activity change, negative = inhibition [6]: -16.3% (inactive)

COc1c2c(nc3ccccc13)OC(C(C)(O)CO)C2 (stereo not drawn)
outcome [7]: inactive | activity change, negative = inhibition [8]: 1.22% (inactive) | max response [8, 21]: -18% | max response [8, 22]: -12.2% | Potency [9]: inactive | Potency [10]: inactive | outcome [11]: inactive | Potency [12]: inactive | outcome [13]: inactive | Potency [14]: inactive | Potency [15]: inactive | outcome [16]: inactive | outcome [17]: inactive | outcome [18]: inactive | outcome [19]: inactive
